“And” between values parts separate entries of the source, which are not always exact repeats. Identical values can stand only once. Results filed as inconclusive are left out. The source made the active and inactive calls. Unless noted, the call rests on the fitted dose curve.
What was measured:
[1] = Nuclear factor erythroid 2-related factor 2/antioxidant responsive element (Nrf2/ARE) small molecule agonists: luciferase reporter gene qHTS assay in human keratinocytes (AID 1919969); further: nearly all actives have a fitted effect of over 35% in size
[2] = target: KiSS-1 receptor (Homo sapiens) (UniProt Q969F8); test: Human kisspeptin (KISS1R) small molecule agonists, calcium flux assay in KISS1R-HEK293 cells (AID 1920064; active means well fitted activation curve with a large enough effect in the repeat runs)
Method in brief: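 Cell line: HEK293, stable human KISS1R. Dye loading 1 h at 37 C after 18 h culture. Read: kinetic fluorescence, 480/540 nm, 3 min at 1 s intervals.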

[3] = G protein-coupled receptor (GPCR) small molecule agonists, calcium flux assay: HEK293 wild type cell line counter screen (AID 1920065)
Method in brief: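 Tox21 10K compounds, 15 concentrations each in triplicate, pin-transferred in DMSO onto dye-loaded cells; kinetic read at 480/540 nm for 3 min, 1 s intervals.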

[4] = p53 small molecule agonists, cell-based qHTS assay with rat liver microsomes (AID 1963578)
Method in brief: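 Quantitative HTS of the Tox21 10K library: p53RE-bla cells, rat liver microsomes plus NADPH at 0.5 mg/mL final each, 16 h at 37 C, beta-lactamase fluorescence detection.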

[5] = p53 small molecule agonists, cell-based qHTS assay with human liver microsomes: qHTS cell viability counter screen (AID 1963579); further: nearly all actives have a fitted effect of over 45% in size
Method in brief: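 Viability of p53RE-bla cells is measured as CellTiter-Glo luminescence following a 16 h, 37 C incubation with compound, liver microsomes from human donors and NADPH.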

[6] = p53 small molecule agonists, cell-based qHTS assay with rat liver microsomes: qHTS cell viability counter screen (AID 1963580); further: nearly all actives have a fitted effect of over 45% in size
Method in brief: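 After the beta-lactamase ratio was read, CellTiter-Glo was added to the same wells and luminescence measured at 30 min; cells had been treated 16 h at 37 C with compounds, rat liver microsomes and NADPH (0.5 mg/mL final each).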

[7] = p53 small molecule agonists, cell-based qHTS assay: qHTS cell viability counter screen (AID 1963581); further: nearly all actives have a fitted effect of over 45% in size
Method in brief: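 ATP content measured by luminescence in HCT-116 p53RE-bla cells treated 16 h at 37 C, same wells as the reporter screen.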

[8] = p53 small molecule agonists, cell-based qHTS assay (AID 1963582; active means well fitted activation curve with a large enough effect in the signal ratio in the repeat runs, not every such curve was filed as active; the % refers to the signal ratio)
Method in brief: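 16 h compound exposure (37 C) of p53 response element–bla cells, preceded by 5 h recovery at 37 C/5% CO2; read-out via LiveBLAzer B/G FRET substrate, 2 h RT, fluorescence intensity.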

[9] = cAMP Responsive Elements (CRE) small molecule agonists, cell-based qHTS assay (AID 1963590)
Method in brief: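 HEK 293T cells stably bearing CRE-bla were plated at 2,000 cells per well and rested 18 h. Compounds, positive controls or DMSO were added for 3 h at 37 C. LiveBLAzer B/G substrate was then loaded for 2 h at room temperature.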

[10] = cAMP Responsive Elements (CRE) small molecule antagonists, cell-based qHTS assay (AID 1963591; active means well fitted inhibition curve with a large enough effect in the signal ratio in the repeat runs, not every such curve was filed as active; the % refers to the signal ratio)
Method in brief: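 First, CRE-bla HEK293T cells settled 18 h at 37 C. Next, compound and 0.25 uM final NKH477 were applied for 3 h. Last, LiveBLAzer B/G substrate was loaded for 2 h at room temperature.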

[11] = target: Beta-2 adrenergic receptor (Homo sapiens) (UniProt P07550); test: Adrenergic beta2 receptor (ADRB2) small molecule antagonists, cell-based qHTS assay (AID 1963592); further: nearly all actives have a fitted effect of over 50% in size; further: potency means the concentration at half of the fitted maximal effect; on activity change, negative = inhibition: series mostly up to about 92 µM
Method in brief: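 Assay format: CHO-ADRB2 cells, 18-20hr seeding at 37C/5% CO2, then compound plus 1nM isoproterenol agonist mix for 0.5hr RT. Homogeneous time-resolved fluorescence cAMP detection after 1hr, expressed as 665/615 nm ratio.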

[12] = target: D(2) dopamine receptor (Homo sapiens) (UniProt P14416); test: Dopamine D2 receptor (DRD2) small molecule agonists, cell-based qHTS assay (AID 1963594); further: nearly all actives have a fitted effect of over 35% in size
Method in brief: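 HEK293 cells stably expressing human DRD2, pre-treated with PDE inhibitor Ro20-1724 (0.1 mM final) and compound 10 min at room temperature, then stimulated with NKH477 (200nM […]) for 30 min. cAMP read by HTRF (665/620 nm).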

[13] = target: D(2) dopamine receptor (Homo sapiens) (UniProt P14416); test: Dopamine D2 receptor (DRD2) small molecule antagonists, cell-based qHTS assay (AID 1963595; active means well fitted inhibition curve with a large enough effect in the signal ratio in the repeat runs, with a control signal flat; the % refers to the signal ratio; further: potency means the concentration at half of the fitted maximal effect)
Method in brief: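 Human DRD2 antagonist qHTS measuring cAMP by HTRF. The cells are exposed to compound for 10 min, then to NKH477 (200 nM) and quinpirole (12 nM) for 30 min at RT, with Ro20-1724 (0.1 mM) present throughout.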

[14] = target: Beta-2 adrenergic receptor (Homo sapiens) (UniProt P07550); test: Adrenergic beta2 receptor (ADRB2) small molecule agonists, cell-based qHTS assay (AID 1963593);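 further: CHO cells stably overexpressing human ADRB2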
Method in brief: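 CHO cells stably over-expressing ADRB2 were plated overnight at 37C, then dosed with compounds plus a stimulation mix containing 100uM IBMX and 25uM Ro-20-1724 for 0.5hr at room temperature. cAMP was measured by HTRF competition, 1hr.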

[15] = p53 small molecule agonists, cell-based qHTS assay with human liver microsomes (AID 1963577);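 further: p53 response element beta-lactamase reporter cells with liver microsomes plus NADPH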
Method in brief: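 HLM-supplemented p53RE-bla reporter assay: 16 h compound exposure at 37 C, microsomes and NADPH each 0.5 mg/mL final, read by fluorescence intensity.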

[16] = target: 5-hydroxytryptamine receptor 2A (Homo sapiens) (UniProt P28223); test: 5-hydroxytryptamine receptor 2A (HTR2A) small molecule antagonists, cell-based qHTS assay (AID 1963586); further: nearly all actives have a fitted effect of over 45% in size
Method in brief: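 CHO cells stably expressing human HTR2A were plated for 18 h at 37 C, then loaded with calcium dye for 1 h. Compounds were preincubated 5 min at room temperature before DOI (4 nM solution) was added. Kinetic fluorescence was read for 3 min.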

[17] = target: Muscarinic acetylcholine receptor M1 (Homo sapiens) (UniProt P11229); test: Cholinergic receptor muscarinic 1 (CHRM1) small molecule antagonists, cell-based qHTS assay (AID 1963588); further: nearly all actives have a fitted effect of over 40% in size; further: potency means the concentration at half of the fitted maximal effect
Method in brief: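 Compounds were tested at 15 concentrations in three independent runs. Dye-loaded CHRM1-CHO cells were exposed 5 min at room temperature before stimulation by acetylcholine added at 50nM. Intracellular calcium was read kinetically on FDSS for 3 min.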

[18] = target: Muscarinic acetylcholine receptor M1 (Homo sapiens) (UniProt P11229); test: Cholinergic receptor muscarinic 1 (CHRM1) small molecule agonists, cell-based qHTS assay (AID 1963589); further: nearly all actives have a fitted effect of over 35% in size
Method in brief: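 Homogeneous fluorescence calcium flux, agonist mode. Human M1-expressing CHO cells; compound dosed at 15 concentrations, three independent runs; signal sampled every 1 sec.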

[19] = target: 5-hydroxytryptamine receptor 2A (Homo sapiens) (UniProt P28223); test: 5-hydroxytryptamine receptor 2A (HTR2A) small molecule agonists, cell-based qHTS assay (AID 1963587); further: nearly all actives have a fitted effect of over 30% in size; further: potency means the concentration at half of the fitted maximal effect
Method in brief: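 CHO cells stably expressing human HTR2A, plated 18 h, loaded with calcium dye 1 h at 37 C. Agonist mode: compounds added and intracellular calcium fluorescence recorded kinetically for 2 min at 1 sec intervals.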
On the % scale 0 is the no-effect control and ±100 the full control effect.

Sequence of D(2) dopamine receptor (Homo sapiens) (P14416 whole entry, looked up): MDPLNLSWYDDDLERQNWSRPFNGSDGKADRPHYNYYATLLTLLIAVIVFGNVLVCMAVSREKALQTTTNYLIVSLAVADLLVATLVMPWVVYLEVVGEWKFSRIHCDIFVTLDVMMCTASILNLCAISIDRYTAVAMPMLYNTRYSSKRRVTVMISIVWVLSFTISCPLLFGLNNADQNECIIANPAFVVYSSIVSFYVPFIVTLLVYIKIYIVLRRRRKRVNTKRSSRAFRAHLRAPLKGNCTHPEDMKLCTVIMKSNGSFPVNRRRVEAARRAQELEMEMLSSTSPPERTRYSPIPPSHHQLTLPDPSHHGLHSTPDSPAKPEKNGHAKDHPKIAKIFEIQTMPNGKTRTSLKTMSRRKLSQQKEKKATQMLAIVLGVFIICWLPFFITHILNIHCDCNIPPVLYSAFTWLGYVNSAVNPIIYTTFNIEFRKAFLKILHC
Sequence of 5-hydroxytryptamine receptor 2A (Homo sapiens) (P28223 whole entry, looked up): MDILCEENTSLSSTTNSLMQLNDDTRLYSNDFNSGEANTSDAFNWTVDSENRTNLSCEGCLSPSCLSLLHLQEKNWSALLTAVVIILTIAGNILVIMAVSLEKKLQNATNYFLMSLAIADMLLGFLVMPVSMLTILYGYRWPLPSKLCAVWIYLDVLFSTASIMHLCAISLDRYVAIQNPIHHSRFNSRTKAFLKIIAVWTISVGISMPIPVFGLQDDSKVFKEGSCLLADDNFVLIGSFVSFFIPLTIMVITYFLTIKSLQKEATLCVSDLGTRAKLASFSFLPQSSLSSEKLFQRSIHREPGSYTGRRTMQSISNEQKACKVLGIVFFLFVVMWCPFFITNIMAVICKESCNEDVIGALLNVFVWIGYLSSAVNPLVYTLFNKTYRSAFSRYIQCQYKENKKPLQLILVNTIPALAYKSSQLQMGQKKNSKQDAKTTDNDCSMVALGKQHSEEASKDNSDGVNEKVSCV
Sequence of Beta-2 adrenergic receptor (Homo sapiens) (P07550 whole entry, looked up): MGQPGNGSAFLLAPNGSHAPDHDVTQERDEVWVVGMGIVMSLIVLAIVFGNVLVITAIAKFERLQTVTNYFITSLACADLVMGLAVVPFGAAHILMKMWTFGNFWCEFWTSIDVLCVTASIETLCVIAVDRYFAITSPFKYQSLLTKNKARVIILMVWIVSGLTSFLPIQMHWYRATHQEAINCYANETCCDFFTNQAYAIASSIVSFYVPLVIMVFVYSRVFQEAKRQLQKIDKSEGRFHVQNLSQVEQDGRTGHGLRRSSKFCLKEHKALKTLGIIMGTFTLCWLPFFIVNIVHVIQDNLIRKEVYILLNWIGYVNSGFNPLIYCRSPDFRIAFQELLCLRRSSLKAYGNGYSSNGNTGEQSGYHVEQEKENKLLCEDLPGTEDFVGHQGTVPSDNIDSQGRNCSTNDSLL
Sequence of KiSS-1 receptor (Homo sapiens) (Q969F8 whole entry, looked up): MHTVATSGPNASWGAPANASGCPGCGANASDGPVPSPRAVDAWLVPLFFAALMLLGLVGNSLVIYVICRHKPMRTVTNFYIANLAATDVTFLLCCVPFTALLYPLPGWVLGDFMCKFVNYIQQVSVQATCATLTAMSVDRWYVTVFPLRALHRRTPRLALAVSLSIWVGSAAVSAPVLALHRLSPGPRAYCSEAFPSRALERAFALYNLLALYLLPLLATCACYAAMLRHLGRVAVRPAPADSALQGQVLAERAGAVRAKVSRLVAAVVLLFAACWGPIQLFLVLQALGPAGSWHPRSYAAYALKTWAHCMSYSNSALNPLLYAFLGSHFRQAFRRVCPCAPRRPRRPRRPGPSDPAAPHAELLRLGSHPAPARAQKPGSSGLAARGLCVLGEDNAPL
Sequence of Muscarinic acetylcholine receptor M1 (Homo sapiens) (P11229 whole entry, looked up): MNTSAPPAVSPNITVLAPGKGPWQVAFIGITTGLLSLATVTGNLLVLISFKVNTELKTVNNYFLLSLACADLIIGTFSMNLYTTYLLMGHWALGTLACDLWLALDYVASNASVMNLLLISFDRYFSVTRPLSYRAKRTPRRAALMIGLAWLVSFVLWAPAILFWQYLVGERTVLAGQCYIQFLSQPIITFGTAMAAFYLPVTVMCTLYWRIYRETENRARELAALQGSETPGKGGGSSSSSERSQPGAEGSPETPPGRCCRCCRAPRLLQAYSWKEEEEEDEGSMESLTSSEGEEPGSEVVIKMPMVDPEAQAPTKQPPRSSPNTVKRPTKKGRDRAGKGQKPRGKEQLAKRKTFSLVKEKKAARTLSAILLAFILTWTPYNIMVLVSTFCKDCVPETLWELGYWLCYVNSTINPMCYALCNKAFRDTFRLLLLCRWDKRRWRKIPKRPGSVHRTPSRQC

CN(C)C(=O)Oc1cccc([N+](C)(C)C)c1
inactive: Potency [1] | Potency [2] | Potency [3] | Potency [4] | Potency [5] | Potency [6] | Potency [7] | Potency [8] | Potency [9] | Potency [10] | Potency [11] | Potency [12] | Potency [13]

CC[C@@]1(O)C(=O)OCc2c1cc1n(c2=O)Cc2cc3c(CN(C)C)c(O)ccc3nc2-1
inactive: Potency [1] | Potency [2] | Potency [6] | Potency [11] | Potency [14] | Potency [12] | Potency [13]

COc1cc2ncnc(Nc3ccc(F)c(Cl)c3)c2cc1OCCCN1CCOCC1
inactive: Potency [1] | Potency [2] | Potency [3] | Potency [15] | Potency [4] | Potency [5] | Potency [6] | Potency [16] | Potency [17] | Potency [18] | Potency [11] | Potency [14] | Potency [12]
active: Potency [13] 29.8 µM

Cc1oc2c(NC(=O)c3c(Cl)cccc3Cl)cccc2c1C(C)(C)O
inactive: Potency [1] | Potency [2] | Potency [3] | Potency [15] | Potency [5] | Potency [6] | Potency [7] | Potency [16] | Potency [19] | Potency [17] | Potency [18] | Potency [9] | Potency [10] | Potency [11] | Potency [13]

CCN(CC)CCCC(C)Nc1ccnc2cc(Cl)ccc12 (stereo unspecified)
active: Potency [17] 2.52 µM
inactive: activity, positive = activation [1] -10.3% [at 8.39 µM] and 0.993% [at 19 µM] | activation [2] -0.539% [at 6.97 µM] and -0.536% [at 15.8 µM] | activation [3] 0.411% [at 5.23 µM] and -0.526% [at 11.8 µM] | activity change, negative = cytotoxicity [5] 1.38% [at 5.99 µM] and -6.37% [at 13.5 µM] | activity change, negative = cytotoxicity [6] 0.0381% [at 5.99 µM] and -13.2% [at 13.5 µM] | activity change, negative = cytotoxicity [7] -9.2% [at 5.99 µM] and -2.12% [at 13.5 µM] | activity, negative = inhibition [16] 2.23% [at 5.62 µM] and 1.08% [at 12.7 µM] | activation [19] -0.411% [at 7.02 µM] and 1.58% [at 15.9 µM] | activation [18] -0.78% [at 6.97 µM] and -0.406% [at 15.8 µM] | activity change, negative = inhibition [11] 0.663% [at 8.39 µM] and -0.0752% [at 19 µM] | activation [14] 0.827% [at 19 µM] | activation [12] -2.86% [at 8.39 µM] | activity change, negative = inhibition [13] -2.41% [at 8.38 µM] and 1.11% [at 18.9 µM]

CCOC(=O)COc1ccc2c(c1)CC(NCC(O)c1cccc(Cl)c1)CC2 (stereo unspecified)
inactive: Potency [1] | Potency [2] | Potency [3] | Potency [15] | Potency [4] | Potency [5] | Potency [7] | Potency [8] | Potency [16] | Potency [18] | Potency [14]
active: Potency [19] 31.2 µM

CCN(CC)C(=O)c1cc(S(=O)(=O)Cc2ccccc2)c(N2CCC(c3ccccc3)CC2)cc1N(CC)CCN(C)C
inactive: Potency [1] | Potency [3] | Potency [15] | Potency [4] | Potency [6] | Potency [7] | Potency [19] | Potency [18] | Potency [12]
active: Potency [11] 24.1 µM | Potency [13] 21.4 µM
